We go through ten molecules from the supplement of paper PMC10369915.

The target of the experiment is SHP2 N-SH2 domain T42A. The experiment can be described thus: log2 enrichment relative to wild-type ITIM peptide; higher = stronger binding.
On to VFSVDYGELPF [PD-1 ITIM pTyr223 peptide variant D227P], for which the log2 enrichment was -1.19. The value for VFSVDYGEPDF [PD-1 ITIM pTyr223 peptide variant L226P] was -0.564; that for VFSVPYGELDF [PD-1 ITIM pTyr223 peptide variant D222P] was 1.61; that for PFSVDYGELDF [PD-1 ITIM pTyr223 peptide variant V218P] was 0.0339. The value for VFSPDYGELDF [PD-1 ITIM pTyr223 peptide variant V221P] was -1.23; that for VPSVDYGELDF [PD-1 ITIM pTyr223 peptide variant F219P] was 0.209. The value for VFSVDYPELDF [PD-1 ITIM pTyr223 peptide variant G224P] was 1.75; that for VFSVDYGELDP [PD-1 ITIM pTyr223 peptide variant F228P] was -1.6. On to VFSVDYGELMF [PD-1 ITIM pTyr223 peptide variant D227M], for which the log2 enrichment was -0.781. Under VFSVDYGMLDF [PD-1 ITIM pTyr223 peptide variant E225M] stands -0.596.
